Test results from PubChem BioAssay (Tox21).
Results filed as inconclusive are left out. Activity calls are given as the source filed them. Unless noted, calls come from the whole dose curve.

How the values were obtained:
[1] = Nuclear factor erythroid 2-related factor 2/antioxidant responsive element (Nrf2/ARE) small molecule agonists: qHTS cell viability counter screen in human keratinocytes (AID 1919968; active = well fitted curve in the direction sought with a large enough effect in the repeat runs; an effect the other way counts as inactive or inconclusive; note: nearly all actives have a fitted effect of over 55% in size)
In short: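 KeratinoSens cells (HaCaT keratinocytes stably carrying an ARE-luciferase reporter) were seeded at 1,500 cells/well and rested 5 h at 37 C/5% CO2. They were then exposed to compounds in DMSO for 23 h. Viability was read by CellTiter-Fluor fluorescence after 1 h.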

[2] = Nuclear factor erythroid 2-related factor 2/antioxidant responsive element (Nrf2/ARE) small molecule agonists: luciferase reporter gene qHTS assay in human keratinocytes (AID 1919969); note: nearly all actives have a fitted effect of over 35% in size
[3] = molecular target: Gonadotropin-releasing hormone receptor (Homo sapiens) (UniProt P30968); assay: Human gonadotropin-releasing hormone receptor (GnRHR) small molecule agonists, calcium flux assay in GnRHR-HEK293 cells (AID 1920063); note: nearly all actives have a fitted effect of over 35% in size
In short: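 HEK293 cells stably expressing human GnRHR were plated 18 h at 37 °C, loaded with calcium dye 1 h at 37 °C, then given compound in agonist mode; fluorescence (Ex/Em 480/540) read kinetically for 3 min at 1 s intervals.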

[4] = molecular target: KiSS-1 receptor (Homo sapiens) (UniProt Q969F8); assay: Human kisspeptin (KISS1R) small molecule agonists, calcium flux assay in KISS1R-HEK293 cells (AID 1920064; active = well fitted curve in the direction sought with a large enough effect in the repeat runs; an effect the other way counts as inactive or inconclusive)
In short: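 HEK293 cells stably expressing human KISS1R were plated 18 h at 37 °C, loaded with calcium dye for 1 h at 37 °C, then given compound by pin tool. Fluorescence (Ex/Em 480/540) was read kinetically for 3 min.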

[5] = G protein-coupled receptor (GPCR) small molecule agonists, calcium flux assay: HEK293 wild type cell line counter screen (AID 1920065)
In short: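 Cells were plated and cultured 18 h at 37 C/5% CO2, then loaded with calcium dye for 1 h at 37 C. Compounds in DMSO were pin-transferred in agonist mode, and fluorescence (Ex/Em 480/540) was read kinetically for 3 min at 1 s intervals.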

[6] = p53 small molecule agonists, cell-based qHTS assay with human liver microsomes (AID 1963577)
In short: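 Compounds act here after metabolic activation: human liver microsomes and NADPH, both at 0.5 mg/mL final, were co-added to p53RE-bla cells. Incubation ran 16 h at 37 C, followed by LiveBLAzer detection.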

[7] = p53 small molecule agonists, cell-based qHTS assay with rat liver microsomes (AID 1963578)
In short: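 Read-out is beta-lactamase reporter fluorescence (LiveBLAzer, 2 h, room temperature, dark) in p53RE-bla cells treated 16 h at 37 C with compound, rat liver microsomes and NADPH, both 0.5 mg/mL final.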

[8] = p53 small molecule agonists, cell-based qHTS assay with human liver microsomes: qHTS cell viability counter screen (AID 1963579); note: nearly all actives have a fitted effect of over 45% in size
In short: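 Cells carrying the p53 response-element beta-lactamase reporter are treated for 16 h at 37 C with test compounds in the presence of human liver microsomes and NADPH (both 0.5 mg/mL final); ATP-based CellTiter-Glo luminescence then reports viability.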

[9] = p53 small molecule agonists, cell-based qHTS assay with rat liver microsomes: qHTS cell viability counter screen (AID 1963580); note: nearly all actives have a fitted effect of over 45% in size
In short: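 p53RE-bla HCT-116 cells were exposed 16 h at 37 C to compounds with rat liver microsomes (0.5 mg/mL) and NADPH (0.5 mg/mL). Viability was measured in the same wells as ATP content by CellTiter-Glo luminescence.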

[10] = p53 small molecule agonists, cell-based qHTS assay: qHTS cell viability counter screen (AID 1963581); note: nearly all actives have a fitted effect of over 45% in size
In short: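 p53RE-bla HCT-116 cells were exposed to compounds for 16 h at 37 C; after the beta-lactamase FRET read in the same wells, CellTiter-Glo was added and luminescence (intracellular ATP) read after 30 min at room temperature.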

[11] = cAMP Responsive Elements (CRE) small molecule agonists, cell-based qHTS assay (AID 1963590)
In short: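 CRE-bla HEK 293T cells in DMEM with 10% dialyzed FBS, NEAA, pyruvate and 25 mM HEPES were plated 18 h at 37 C/5% CO2, then exposed to compounds in DMSO for 3 h before LiveBLAzer B/G FRET substrate addition.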

[12] = cAMP Responsive Elements (CRE) small molecule antagonists, cell-based qHTS assay (AID 1963591; active = well fitted inhibition curve with a large enough effect in the signal ratio in the repeat runs, not every such curve was filed as active; the % refers to the signal ratio)
In short: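 CRE-bla HEK293T cells were plated 18 h at 37 °C/5% CO2, pinned with compound in DMSO, then stimulated with NKH477 at 0.25 uM final for 3 h. LiveBLAzer B/G FRET substrate was added and plates incubated 2 h at room temperature.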

[13] = molecular target: Beta-2 adrenergic receptor (Homo sapiens) (UniProt P07550); assay: Adrenergic beta2 receptor (ADRB2) small molecule antagonists, cell-based qHTS assay (AID 1963592); note: series mostly up to about 92 µM; nearly all actives have a fitted effect of over 50% in size
In short: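 Cells (CHO, stable ADRB2 overexpression) incubated 18-20hr at 37C; compounds added from DMSO; agonist mix (1nM isoproterenol, 100uM IBMX, 25uM Ro-20-1724) added; 0.5hr RT; d2-cAMP and anti-cAMP-cryptate added; 1hr RT; 665/615 nm read.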

[14] = molecular target: Beta-2 adrenergic receptor (Homo sapiens) (UniProt P07550); assay: Adrenergic beta2 receptor (ADRB2) small molecule agonists, cell-based qHTS assay (AID 1963593);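 note: CHO cells stably overexpressing human ADRB2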
In short: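 CHO cells stably over-expressing ADRB2 were plated overnight at 37C, then dosed with compounds plus a stimulation mix containing 100uM IBMX and 25uM Ro-20-1724 for 0.5hr at room temperature. cAMP was measured by HTRF competition, 1hr.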

[15] = molecular target: D(2) dopamine receptor (Homo sapiens) (UniProt P14416); assay: Dopamine D2 receptor (DRD2) small molecule agonists, cell-based qHTS assay (AID 1963594); note: nearly all actives have a fitted effect of over 35% in size
In short: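 HEK293 cells stably expressing human DRD2, pre-treated with PDE inhibitor Ro20-1724 (0.1 mM final) and compound 10 min at room temperature, then stimulated with NKH477 (200nM […]) for 30 min. cAMP read by HTRF (665/620 nm).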

[16] = p53 small molecule agonists, cell-based qHTS assay (AID 1963582; active = well fitted activation curve with a large enough effect in the signal ratio in the repeat runs, not every such curve was filed as active; the % refers to the signal ratio)
In short: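 p53RE-bla beta-lactamase reporter cells rested 5 h at 37 C/5% CO2, then received compounds in DMSO by pin transfer and were incubated 16 h at 37 C. LiveBLAzer B/G FRET substrate was loaded for 2 h at room temperature before fluorescence reading.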

[17] = molecular target: 5-hydroxytryptamine receptor 2A (Homo sapiens) (UniProt P28223); assay: 5-hydroxytryptamine receptor 2A (HTR2A) small molecule antagonists, cell-based qHTS assay (AID 1963586); note: nearly all actives have a fitted effect of over 45% in size
In short: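 Antagonist-mode intracellular calcium assay: DOI (4 nM) added after 5 min compound pre-incubation at room temperature to dye-loaded HTR2A-CHO cells. Fluorescence followed for 3 min, sampled every second.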

[18] = molecular target: 5-hydroxytryptamine receptor 2A (Homo sapiens) (UniProt P28223); assay: 5-hydroxytryptamine receptor 2A (HTR2A) small molecule agonists, cell-based qHTS assay (AID 1963587); note: nearly all actives have a fitted effect of over 30% in size
In short: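 CHO cells stably expressing human HTR2A, plated 18 h, loaded with calcium dye 1 h at 37 C. Agonist mode: compounds added and intracellular calcium fluorescence recorded kinetically for 2 min at 1 sec intervals.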

[19] = molecular target: Muscarinic acetylcholine receptor M1 (Homo sapiens) (UniProt P11229); assay: Cholinergic receptor muscarinic 1 (CHRM1) small molecule antagonists, cell-based qHTS assay (AID 1963588); note: nearly all actives have a fitted effect of over 40% in size
In short: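 CHRM1-CHO calcium-flux assay, antagonist mode. Cells were seeded 18 h, dye-loaded 1 h at 37 C and given compound for 5 min at RT, then acetylcholine was added at 50nM. FDSS fluorescence was read 3 min; 15 concentrations, three runs.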

[20] = molecular target: D(2) dopamine receptor (Homo sapiens) (UniProt P14416); assay: Dopamine D2 receptor (DRD2) small molecule antagonists, cell-based qHTS assay (AID 1963595; active = well fitted inhibition curve with a large enough effect in the signal ratio in the repeat runs, with a control signal flat; the % refers to the signal ratio)
In short: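 HTRF cAMP read-out at 665 and 620 nm emission (340 nm excitation). Antagonist mode: compounds were tested against 12 nM quinpirole in DRD2-HEK293 cells, with 200 nM NKH477 raising cAMP and 0.1 mM Ro20-1724 blocking its breakdown.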

Measured: Potency

Chain of D(2) dopamine receptor (Homo sapiens) (P14416 whole entry, looked up): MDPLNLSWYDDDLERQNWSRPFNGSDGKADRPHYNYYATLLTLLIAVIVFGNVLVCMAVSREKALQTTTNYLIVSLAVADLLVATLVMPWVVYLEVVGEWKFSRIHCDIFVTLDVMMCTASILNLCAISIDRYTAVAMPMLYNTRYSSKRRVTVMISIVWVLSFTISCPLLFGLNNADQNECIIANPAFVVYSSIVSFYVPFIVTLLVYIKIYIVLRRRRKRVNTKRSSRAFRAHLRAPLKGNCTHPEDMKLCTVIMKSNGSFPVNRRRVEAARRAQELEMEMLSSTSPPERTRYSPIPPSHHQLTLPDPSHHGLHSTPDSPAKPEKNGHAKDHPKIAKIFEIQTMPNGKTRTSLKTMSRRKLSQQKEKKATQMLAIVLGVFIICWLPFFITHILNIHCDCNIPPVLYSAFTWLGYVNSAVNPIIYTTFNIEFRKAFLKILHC
Chain of Gonadotropin-releasing hormone receptor (Homo sapiens) (P30968 whole entry, looked up): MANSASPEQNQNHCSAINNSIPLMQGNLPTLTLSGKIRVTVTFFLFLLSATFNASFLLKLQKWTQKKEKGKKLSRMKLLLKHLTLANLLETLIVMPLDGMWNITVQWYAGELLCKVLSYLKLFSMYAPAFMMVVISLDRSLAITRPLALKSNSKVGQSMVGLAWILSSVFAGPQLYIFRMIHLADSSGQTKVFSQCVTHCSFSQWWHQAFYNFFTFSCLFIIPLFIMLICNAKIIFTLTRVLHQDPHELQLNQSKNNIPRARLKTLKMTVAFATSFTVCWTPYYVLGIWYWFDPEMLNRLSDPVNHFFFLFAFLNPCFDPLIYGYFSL
Chain of Muscarinic acetylcholine receptor M1 (Homo sapiens) (P11229 whole entry, looked up): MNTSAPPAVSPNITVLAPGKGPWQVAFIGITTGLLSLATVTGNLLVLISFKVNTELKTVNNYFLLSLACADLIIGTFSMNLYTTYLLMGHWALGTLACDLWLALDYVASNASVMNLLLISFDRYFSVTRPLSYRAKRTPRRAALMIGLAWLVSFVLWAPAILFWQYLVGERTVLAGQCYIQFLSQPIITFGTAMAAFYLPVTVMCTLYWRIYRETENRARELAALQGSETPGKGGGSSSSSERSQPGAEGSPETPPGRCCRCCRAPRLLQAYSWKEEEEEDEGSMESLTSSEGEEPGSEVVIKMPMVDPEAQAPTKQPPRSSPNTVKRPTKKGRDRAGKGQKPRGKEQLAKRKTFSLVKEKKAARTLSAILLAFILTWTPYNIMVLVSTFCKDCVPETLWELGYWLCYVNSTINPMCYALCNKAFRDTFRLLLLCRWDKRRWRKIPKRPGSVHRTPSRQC
Chain of Beta-2 adrenergic receptor (Homo sapiens) (P07550 whole entry, looked up): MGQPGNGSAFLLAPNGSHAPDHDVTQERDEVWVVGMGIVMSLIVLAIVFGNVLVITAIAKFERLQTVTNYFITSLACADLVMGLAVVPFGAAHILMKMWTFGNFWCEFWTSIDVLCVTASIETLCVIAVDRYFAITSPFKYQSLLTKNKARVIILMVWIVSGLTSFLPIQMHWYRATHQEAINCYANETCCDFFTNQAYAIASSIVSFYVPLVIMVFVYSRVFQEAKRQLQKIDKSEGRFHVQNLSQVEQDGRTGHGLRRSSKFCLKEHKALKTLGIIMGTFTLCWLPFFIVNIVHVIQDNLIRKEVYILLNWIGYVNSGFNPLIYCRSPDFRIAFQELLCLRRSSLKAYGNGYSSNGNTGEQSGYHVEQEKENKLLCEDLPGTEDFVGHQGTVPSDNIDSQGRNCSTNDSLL
Chain of KiSS-1 receptor (Homo sapiens) (Q969F8 whole entry, looked up): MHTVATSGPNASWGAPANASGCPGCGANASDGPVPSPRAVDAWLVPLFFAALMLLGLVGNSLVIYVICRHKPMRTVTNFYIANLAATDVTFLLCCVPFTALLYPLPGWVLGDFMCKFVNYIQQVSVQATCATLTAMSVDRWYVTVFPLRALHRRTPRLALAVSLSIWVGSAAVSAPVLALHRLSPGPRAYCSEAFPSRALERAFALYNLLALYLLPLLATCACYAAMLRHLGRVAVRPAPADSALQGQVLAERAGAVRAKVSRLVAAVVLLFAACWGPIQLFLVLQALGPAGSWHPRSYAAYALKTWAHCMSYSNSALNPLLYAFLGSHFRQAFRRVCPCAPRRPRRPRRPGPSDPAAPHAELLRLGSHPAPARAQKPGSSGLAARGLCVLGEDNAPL
Chain of 5-hydroxytryptamine receptor 2A (Homo sapiens) (P28223 whole entry, looked up): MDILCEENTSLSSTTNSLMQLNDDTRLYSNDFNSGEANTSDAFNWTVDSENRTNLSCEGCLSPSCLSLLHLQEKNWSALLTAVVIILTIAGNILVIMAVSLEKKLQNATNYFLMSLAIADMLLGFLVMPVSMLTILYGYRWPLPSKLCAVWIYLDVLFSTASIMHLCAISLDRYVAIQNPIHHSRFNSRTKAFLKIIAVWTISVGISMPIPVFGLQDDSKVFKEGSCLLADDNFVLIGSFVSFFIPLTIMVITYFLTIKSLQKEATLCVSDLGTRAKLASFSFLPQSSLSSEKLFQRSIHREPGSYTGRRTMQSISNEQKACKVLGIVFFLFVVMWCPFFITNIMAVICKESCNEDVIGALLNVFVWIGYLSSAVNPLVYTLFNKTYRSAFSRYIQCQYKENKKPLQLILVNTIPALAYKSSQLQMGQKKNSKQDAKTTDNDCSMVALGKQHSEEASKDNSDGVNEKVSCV

Cc1cc(C)nc(NS(=O)(=O)c2ccc(N)cc2)n1
not listed: [16] | [17] | [18] | [19] | [20]
inactive: all other assays above

C=C(C)C(=O)OCCC[Si](OC)(OC)OC
not listed: [10] | [14]
inactive: all other assays above

Cc1c(N(C)CS(=O)(=O)O)c(=O)n(-c2ccccc2)n1C
not listed: [10] | [14] | [17] | [18] | [19]
inactive: all other assays above

O=Cc1ccc(CO)o1
not listed: [9]
inactive: all other assays above

CC(CCC(=O)O)(c1ccc(O)cc1)c1ccc(O)cc1
not listed: [10] | [14]
inactive: all other assays above

Cc1cnc(NC(=O)C2=C(O)c3ccccc3S(=O)(=O)N2C)s1
not listed: [16] | [17] | [18] | [19]
inactive: all other assays above

CC(=O)[C@@]1(O)CC[C@H]2[C@@H]3C[C@H](C)C4=CC(=O)C=C[C@]4(C)[C@@]3(F)[C@@H](O)C[C@@]21C
not listed: [10] | [12] | [17] | [18] | [19]
inactive: all other assays above

CCCCCCCCCCCCCC(=O)OC(C)C
not listed: [16] | [19]
inactive: all other assays above
